# Assay outcomes: PubChem, Buhrlage Lab, Dana-Farber Cancer Institute and Novartis Institutes for BioMedical Research (Cambridge, Mass)
# USP10 block = human USP10 deubiquitinase inhibition. Q14694. purified USP10, Ub-rhodamine fluorescence, 60 min. inhibition, % at 20 µM. actives 1.1% (n = 47,000). AID 1645856
# OTUD3 block = inhibitors of human OTUD3 deubiquitinase. AID 1645858. inhibition, % at 25 µM. actives 0.7% (n = 47,000). purified OTUD3, Ub-rhodamine fluorescence, 2 h
# USP28 block = inhibitors of human USP28 deubiquitinase; Q96RU2; purified USP28, Ub-rhodamine cleavage fluorescence, 30 min; inhibition, % at 25 µM; actives 3% (n = 47,000); AID 1645857
# USP8 block = blocks human USP8 ubiquitin-rhodamine cleavage. P40818. purified USP8, Ub-rhodamine cleavage fluorescence, 30 min. inhibition, % at 20 µM. actives 4.2% (n = 47,000). AID 1645853
# USP30 inh = blocks human USP30 ubiquitin-rhodamine cleavage. actives 5.3% (n = 47,000). Q70CQ3. purified USP30, Ub-rhodamine cleavage fluorescence. inhibition, % at 25 µM
# USP17 block = human USP17-like deubiquitinase inhibition; A8MUK1; purified USP17, Ub-rhodamine cleavage fluorescence, 3 h; inhibition, % at 50 µM; actives 6.5% (n = 47,000); AID 1645855
# Target sequence (A8MUK1 whole entry, looked up): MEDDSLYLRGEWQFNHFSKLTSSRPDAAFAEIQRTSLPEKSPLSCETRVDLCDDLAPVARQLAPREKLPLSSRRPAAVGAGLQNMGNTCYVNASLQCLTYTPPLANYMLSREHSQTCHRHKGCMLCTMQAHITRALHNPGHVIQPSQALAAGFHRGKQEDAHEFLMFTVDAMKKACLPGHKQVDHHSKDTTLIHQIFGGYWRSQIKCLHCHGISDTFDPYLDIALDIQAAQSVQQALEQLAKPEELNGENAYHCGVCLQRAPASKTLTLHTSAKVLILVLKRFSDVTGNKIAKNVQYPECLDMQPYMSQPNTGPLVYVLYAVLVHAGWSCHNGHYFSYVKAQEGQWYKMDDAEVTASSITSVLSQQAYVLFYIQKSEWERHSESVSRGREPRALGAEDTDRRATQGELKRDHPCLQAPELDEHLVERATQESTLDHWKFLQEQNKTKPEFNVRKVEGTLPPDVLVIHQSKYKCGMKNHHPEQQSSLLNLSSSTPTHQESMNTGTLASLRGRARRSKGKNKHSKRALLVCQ
# The depositor's hits bear a star; / = not tested or not shown. Sampled rows, rich in hits. Any-hit rate of the full collection: about 13%. Rule as the data show it: active = inhibition above about 30%; inactive = the rest.
SMILES,USP10 block,OTUD3 block,USP28 block,USP8 block,USP30 inh,USP17 block
COCCNc1ncnc2c1oc1nc(CC(C)C)c3c(c12)CCC3,-4.7,1.9,9.8,7.2,44.0*,-14.5
CC(C)Nc1ncnc2c1c(C(=O)N1CCOCC1)c1ccccn12,-8.7,-15.6,-20.0,16.6,-66.7,-1.0
COCC(C)n1c(C)cc(C(=O)CSc2nncn2-c2ccccc2OC)c1C (centres undefined),0.3,-3.2,-18.4,0.1,-19.1,-9.2
Cc1nn(-c2ccccc2)c(C)c1C(=O)OCC(=O)Nc1cccc2ccccc12,2.1,2.9,-0.8,7.2,10.8,-3.1
N#Cc1ccccc1COC(=O)c1ccc2ccccc2n1,-1.0,5.6,62.2*,-31.3,10.4,-10.6
COc1ccc(NC(=O)CCOc2ccccc2C)cc1S(=O)(=O)Nc1cc(C)ccc1Br,24.6,5.2,25.1,8.0,34.8*,5.5
C=C(CCC=C(C)C)[C@H]1CC[C@]2(C)[C@@H]1CC[C@@H]1[C@@]3(C)CC[C@H](O)C(C)(C)[C@@H]3CC[C@]12C,3.5,4.7,4.4,5.9,2.0,10.6
O=C(NC1CCN(c2nc(-c3cccnc3)nc3ccccc23)CC1)c1cccnc1,0.8,2.0,51.5*,5.6,3.1,8.9
Cn1c(=O)n(CCN2CCCCC2)c(=O)c2c1nc1n2CCN1c1cccc(Cl)c1,1.4,9.5,8.4,10.7,7.6,3.1
Cc1ccc(-c2c[n+](CC(=O)Nc3cccc4ccccc34)c3n2CCC3)cc1,-2.0,10.5,17.9,26.1,34.0*,6.8
NC(=O)c1ccc(NC(=O)Cc2cc(-c3ccc(F)cc3)on2)cc1,-4.0,-19.4,-8.2,-8.1,-41.0,39.1*
CCCc1nc(SCC(=O)Nc2ccccc2)c2c(=O)n(C)c(=O)n(C)c2n1,8.5,15.9,11.6,18.5,30.7*,24.3
CN(C)Cc1ccc(C2CCCN2C(=O)c2ccc3n[nH]nc3c2)nc1 (centres undefined),-0.4,9.9,8.9,3.1,19.4,3.1
CCn1c(CN2CCCC(c3nc(-c4cccnc4)n[nH]3)C2)nc2ccccc21 (centres undefined),-3.7,-5.8,70.6*,-170.0,-20.3,-42.0
Cc1cc(-c2ccnc3c(C#N)cnn23)c(C)s1,0.5,-8.9,4.1,4.0,-5.2,67.2*
Cc1nc2c(c(=O)n1CC(=O)Nc1ccccc1)CCN(Cc1ccccc1)C2,-2.0,-0.9,1.8,-35.1,2.8,-9.7
O=C(OC1CCCCC1=O)c1c2c(nc3ccccc13)CCCCC2 (centres undefined),-0.4,-5.1,-0.2,-6.8,-0.6,3.3
COc1ccccc1N(C(=O)c1ccco1)C(C(=O)NC1CCCC1)c1cccnc1 (centres undefined),-0.2,8.5,15.0,18.5,27.9,4.9
O=C(CN1C(=O)COc2ccc(C(=O)N3CCCC3)cc21)NC1CCCCCC1,0.4,-6.2,-7.0,-0.1,1.9,-9.8
COc1ccccc1NC(=O)CSc1nnc(-c2cc3ccccc3n2C)o1,-0.9,13.8,7.4,18.6,9.0,12.0
O=C(Nc1ccc2ccccc2n1)c1ccccc1Cl,0.2,10.2,19.9,23.8,17.0,19.9
Cc1cccc(C(=O)Nc2c(C(=O)NCc3ccccn3)[nH]c3ccccc23)c1,-2.3,-16.6,-16.7,-17.7,-26.0,-19.3
Cc1cc(Nc2ccc(C(=O)N3CCC(C)CC3)cc2)n2nc(-c3cccnc3)nc2n1,1.2,7.7,6.0,0.0,17.6,-0.9
O=c1c2cnc(N3CCN(c4ccccc4)CC3)nc2ccn1CCN1CCOCC1,-1.2,8.0,6.9,6.1,12.9,-0.9
Cc1ccc(NC(=O)c2sc(=S)n(CCc3ccccc3)c2N)cc1,15.1,17.0,20.9,25.4,44.3*,75.6*
SMILES,USP10 block,OTUD3 block,USP28 block,USP8 block,USP30 inh,USP17 block
O=C(CSc1ccc2nnc(-c3cccc(F)c3)n2n1)c1ccccc1,-1.7,-10.8,-11.2,-8.1,-22.0,30.4*
Cc1ccccc1C(=O)Nc1ccc2c(c1)C(=O)N(C)c1ccccc1O2,4.5,-1.8,40.2*,9.1,-2.7,1.5
Cc1ccc2c(c1)N(C)C(=O)c1cc(NC(=O)c3ccc(F)cc3)ccc1O2,40.1*,15.7,24.1,77.0*,88.9*,23.3
FC(F)(F)c1cc(-c2ccncc2)nc2c(-c3ccccc3)cnn12,6.9,-3.4,-6.2,-5.7,5.2,4.9
O=C(Cn1c(=O)c2c(ncn2C2CCCC2)n(Cc2ccccc2)c1=O)NCCc1ccc(F)cc1,-7.4,3.5,-18.5,19.2,-57.7,-1.1
O=C(O)C1C(C(=O)Nc2ccccc2)C2(c3ccccc3)C(=O)C1(c1ccccc1)C(c1ccccc1)=C2c1ccccc1 (centres undefined),69.4*,64.2*,85.9*,51.0*,82.1*,93.6*
Nc1c(-c2ccccn2)nsc1C(=O)N1CCN(c2ccccc2)CC1,-1.8,10.7,5.5,8.6,7.9,1.6
CN(C)C(=O)N1C[C@@H]2C(=O)N(C)C3(CCN(S(=O)(=O)c4ccccc4)CC3)[C@@H]2C1,1.4,2.5,-10.0,0.0,-5.0,-7.6
CC(Oc1nncc2ccccc12)C(=O)Nc1ccc(Cl)cc1Cl (centres undefined),4.3,26.0,19.3,28.4,72.1*,66.8*
Cc1noc(C)c1CN1CCN(C(=O)NCc2ccco2)CC1,-3.3,-13.9,-16.7,-6.9,-156.1,-35.0
COc1ccccc1-c1nc(-c2cn(-c3ccc(F)cc3)nn2)no1,33.3*,8.3,12.9,89.3*,40.7*,30.9*
CCc1ccc(N2CC(C(=O)OCc3cc(=O)oc4c(C)c(C)ccc34)CC2=O)cc1 (centres undefined),6.5,15.7,4.2,5.2,45.0*,30.9*
Cc1c(C)n(CCCN(C)C)c2ncnc(NCc3ccco3)c12,-6.7,-10.0,-0.6,-2.5,-38.3,-9.8
Cc1ccccc1NC(=O)Cn1c(C)nc2c(c1=O)CCN(Cc1ccccc1)C2,-13.6,-5.7,-3.5,49.2*,-20.8,16.3
O=C(c1c2c(N3CCCC3)ncnc2n2ccccc12)N1CCCC1,-4.3,-25.1,-32.2,66.7*,-193.8,18.7
Cc1ccc(NC(=O)c2c3c(nc4ccccc24)CCCCC3)c(C)c1,-4.9,4.1,6.3,11.7,34.9*,74.5*
CCOC(=O)c1cc(C#N)c(N2CCCNCC2)nc1C(F)(F)F,2.8,3.6,6.3,15.1,2.7,5.2
CC(C)C(=O)N1CC(C(=O)Nc2ccc(F)cc2)C2(CCOCC2)C1 (centres undefined),-0.1,-4.0,7.4,-3.1,11.5,2.7
CCOC(=O)c1cn(C2CC2)c2cc(N3CCNCC3)c([N+](=O)[O-])cc2c1=O,-0.5,13.9,36.1*,-125.1,57.6*,-7.4
Cc1cc(C)cc(NC(=O)N2CCC(c3nnc(-c4ccccc4)o3)CC2)c1,3.7,14.4,14.2,12.9,35.3*,13.9
CC(=O)Nc1c(-c2ccc(C)cc2)c(C)nn1-c1ccc(C(=O)Nc2cccc(C#N)c2)cc1,22.7,-5.2,-5.7,3.7,-10.0,49.2*
COc1ccc(C2NC(=O)NC(C)=C2C(=O)OCC2CCCCC2)cc1OC (centres undefined),8.1,-12.8,-5.6,-9.3,3.9,-13.8
